The source of these data is the supplement of paper PMC6279402.

Counter-ions that a name gives are not always drawn. ± gives the standard deviation of the averaged measurements.

This experiment has as its system A549. The experiment is described as follows: relative viability (normalised to negative control = 1, bortezomib = 0) (fraction); higher = less cytotoxic. Conditions: inflammatory serum-free RHB-A with cytokines + LPS; 5 d + 24 h CellTiter-Blue; compound 30 nM; GSK126 pretreatment: none (vehicle).
For the compound `O=C1c2c(O)ccc(O)c2C(=O)c2c(NCCNCCO)ccc(NCCNCCO)c21` [Mitoxantrone; Mitoxantrone dihydrochloride], the relative viability was determined as 0.376 ± 0.022.

Turning to `C[C@@H]1CCN(C(=O)CC#N)C[C@@H]1N(C)c1ncnc2[nH]ccc12`, the relative viability came to 0.99 ± 0.17.

Regarding `COc1cc2c(N3CCN(C(=O)Nc4ccc(OC(C)C)cc4)CC3)ncnc2cc1OCCCN1CCCCC1` [Tandutinib (MLN518)], the relative viability was determined as 0.735 ± 0.071.

`FC(F)(F)c1ccc(/C=C/c2nc(COc3ccc(CCCCn4ccnn4)cc3)co2)cc1` [Mubritinib (TAK 165)]: the relative viability is 0.837 ± 0.061.

As to `NC(=O)NO` [Hydroxyurea], the relative viability came out at 1.05 ± 0.1.

As to `Cn1nnc2c(C(N)=O)ncn2c1=O` [Temozolomide], the relative viability came to 0.837 ± 0.029.

For the compound `CN1CC[C@H](c2c(O)cc(O)c3c(=O)cc(-c4ccccc4Cl)oc23)[C@H](O)C1` [Flavopiridol hydrochloride], the relative viability came out at 0.785 ± 0.025.

Consider `CNC(=O)c1ccc(C)c(-n2c(C)cc(OCc3ccc(F)cc3F)c(Br)c2=O)c1`, for which the relative viability came to 0.936 ± 0.17.

Take `CCS(=O)(=O)c1cccc(-c2cc(C(=O)NC3CCN(C)CC3)c(C)c3[nH]c4ncc(C)cc4c23)c1`: the relative viability came to 0.72 ± 0.058.

With `Nc1nc2[nH]cc(CCc3ccc(C(=O)N[C@@H](CCC(=O)O)C(=O)O)cc3)c2c(=O)[nH]1` [Pemetrexed; Pemetrexed Disodium], the relative viability turned out to be 0.88 ± 0.078.

As for `CCOc1cc2ncc(C#N)c(Nc3ccc(OCc4ccccn4)c(Cl)c3)c2cc1NC(=O)/C=C/CN(C)C` [Neratinib], the relative viability was determined as 0.675 ± 0.14.

`NC1(c2ccc(-c3nc4ccn5c(=O)[nH]nc5c4cc3-c3ccccc3)cc2)CCC1`: the relative viability amounted to 0.691 ± 0.063.
